# Bioassay records as filed in PubChem BioAssay.
# C2C12 statin: suppressors of simvastatin-induced myotoxicity in C2C12 myotubes | ATP luminescence, 48 h; scaled: DMSO 0, geranylgeraniol control 100 | rescue of ATP level, % at 7.49 µM | actives 0.78% (n = 330,000) | AID 602340;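 active means mean ATP rescue above about 67%, or every replicate alone reaching that limit, limit read from the data, passing the limit was not always enough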;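 further: myotubes were challenged with 10 µM simvastatin during compound exposure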
# ARNT-TACC3 inh: disruptors of human ARNT/TACC3 interaction | Q9Y6A5 | actives 0.66% (n = 390,000) | AlphaScreen His-ARNT PAS-B/GST-TACC3 binding, luminescence; TACC3 fragment carries E629A point mutation | inhibition, % at 9.99 µM;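 active means mean inhibition of replicates at least 50% and at least half of replicates each reaching 50%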;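 further: 0% = complete ARNT plus TACC3 wells and 100% = ARNT alone without TACC3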
# CFTR F508del cor: correctors of CFTR F508del function in bronchial epithelial cells | CFBE cells, YFP halide quenching; stimulated with forskolin plus potentiator P3; % fluorescence drop versus neutral controls | activity (quench increase), % at 7.58 µM | actives 0.36% (n = 350,000) | AID 720511;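 active means mean added fluorescence quench of at least 8% versus neutral control, with both replicates also reaching 8%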;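 further: cells transiently co-express mutant CFTR-F508del with the halide-sensitive YFP; corrector assay measuring rescue of mutant channel to the surface after 24 h compound exposure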
# PglD DTNB: inhibitors of Campylobacter jejuni PglD acetyltransferase. purified PglD enzyme, DTNB colorimetric CoA detection. inhibition, % at 12.5 µM. actives 0.098% (n = 360,000); in the data active means inhibition above about 16%, passing the limit was not always enough
# ARNT Alpha ctr: AlphaScreen artifact in ARNT/TACC3 counter-screen; shares compounds with ARNT-TACC3 inh; His-ARNT PASB-GST AlphaScreen artifact counter-screen, luminescence; AC50, µM (highest dose often 68 µM), inactives show at the top dose activity change, negative = signal decrease; actives 50% (n = 1,200); AID 651705;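 active means every separate test run was called active for a drop in luminescence, with AC50 within twice the top valid dose, actives reach about 71 µM in these data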
# * marks the source's active call; other numbers are inactive results; . = no result given; + = active, no number; [ ] = remark or other dose. Hits are enriched below; roughly 1.4% of the tested compounds scored in any of these assays.
SMILES,C2C12 statin,ARNT-TACC3 inh,CFTR F508del cor,PglD DTNB,ARNT Alpha ctr
CC(C)c1ccc(O)c(NC(=O)c2cncc(Br)c2)c1,2,-2,.,3,.
Cc1cccc(CNc2nc(-c3ccccn3)nnc2-c2ccccc2)c1,.,.,.,.,2.1µM*
Cc1ccccc1NC(=O)CSc1ccc(-c2ccccn2)nn1,.,61*,4,-4,35µM*
CCOC(=O)c1oc2cccc(O)c2c1C,-16,-2,.,-7,.
O=C(O)c1ccc(C2CCCCC2)cn1,1,63*,.,-6,-22%
C[C@@H]1CCCCO[C@@H](CN(C)S(=O)(=O)c2ccc(F)cc2)[C@H](C)CN([C@@H](C)CO)C(=O)c2cc(NC(=O)CCC(F)(F)F)ccc2O1,.,.,0,4,.
C[C@H]1CN([C@@H](C)CO)C(=O)c2cc(NC(=O)Cc3cn(C)c4ccccc34)ccc2O[C@@H]1CN(C)Cc1ccc(-c2ccccc2)cc1,46,.,4,.,.
CN1CCN(c2nc(-c3ccccn3)nnc2-c2ccccc2)CC1,.,.,.,.,0.55µM*
COc1ccc(Br)cc1CNc1ccc2[nH]c(=O)[nH]c2c1,0,11,-1,.,.
Cc1cc(F)ccc1NS(=O)(=O)c1cccc2nsnc12,19,+,-6,-2,-3%
Cn1cnc2cc(NC(=O)COc3ccccc3)ccc21,8,0,-3,.,.
CCC(=O)NC(c1ccc(C)cc1)c1cc([N+](=O)[O-])c2cccnc2c1O (configuration not stated),.,58*,.,-3,11µM*
CCOC(=O)N1CCN(C(=O)C2CCC(=O)N(CCCc3ccccc3)C2)CC1 (configuration not stated),3,-3,1,-9,.
COc1ccc(CCNC(=O)CSc2nnc(Cc3csc(N)n3)n2C)cc1OC,7,28*,.,.,-10%
COc1cc(C(=O)Nc2nnc(SC)s2)c([N+](=O)[O-])cc1OC,.,-3,-1,.,.
Oc1ccc(CNC2CCc3ccccc32)c2cccnc12 (configuration not stated),.,.,.,.,3.2µM*
C/C(=N\NC(=O)C(C)Oc1ccc([N+](=O)[O-])cc1)c1ccccn1 (configuration not stated),-6,54*,.,.,34µM*
O=C(NCC[C@@H]1CC[C@H](NS(=O)(=O)c2ccc(F)cc2)[C@@H](CO)O1)c1ccccc1F,.,.,2,.,.
Cc1noc(C)c1S(=O)(=O)Nc1ccc2c(c1)C(=O)N([C@@H](C)CO)C[C@H](C)[C@H](CN(C)S(=O)(=O)c1ccccc1)OCCCC[C@H](C)O2,.,-5,0,3,.
Cc1ccc(-n2cnc(=O)c3cccnc32)cc1,.,-5,.,.,.
CCOC(=O)c1cnc(Nc2nc3ccccc3o2)nc1CN1CCN(C)CC1,10,55*,.,4,41µM*
O=C(C[C@H]1CC[C@H]2[C@@H](COC[C@H](O)CN2C(=O)Nc2cccc(F)c2)O1)NCc1ccccc1Cl,16,-4,-2,-1,.
Cc1ccc(S(=O)(=O)N(C)C[C@@H]2OCCCC[C@@H](C)Oc3ccc(NC(=O)NC(C)C)cc3C(=O)N([C@H](C)CO)C[C@@H]2C)cc1,.,-1,0,-1,.
Cc1[nH][nH]c(=O)c1C(c1ccc(-c2ccccc2C(=O)O)o1)c1c(C)[nH][nH]c1=O,.,54*,-3,.,-12%
c1ccc2c(Cn3ccnc3)c[nH]c2c1,.,1,.,4,.
SMILES,C2C12 statin,ARNT-TACC3 inh,CFTR F508del cor,PglD DTNB,ARNT Alpha ctr
COc1ccc(OC)c(-c2cc(C(=O)N3CCN(c4ncccn4)CC3)c3ccccc3n2)c1,6,51*,.,-3,-37%
c1ccc(-c2nnc(-c3ccccn3)nc2NCC2CC2)cc1,.,.,.,.,1µM*
CCCc1nnc(NS(=O)(=O)c2ccc(C)cc2)o1,-13,64*,0,-10,0%
COc1cc(OC)cc(C(=O)Oc2c(CN3CCOCC3)cc(Cl)c3cccnc23)c1,-19,41*,-9,-1,-38%
COc1ccc(CNc2nc(-c3ccccn3)nnc2-c2ccccc2)cc1,.,.,.,.,1.7µM*
COC(=O)CC1Sc2ccccc2NC1=O (configuration not stated),13,18,.,-5,.
CN(C)C(CNC(=O)c1cccs1)c1cccnc1 (configuration not stated),-3,-6,-3,3,.
Cc1ccc(NC(=O)c2ncn[nH]2)cc1,7,-4,-1,.,.
N/C(=N\OS(=O)(=O)c1ccc(Cl)cc1)c1ccccn1,.,53*,2,.,-18%
COCC(=O)Nc1ccc2c(c1)C(=O)N(C)[C@@H]1CC[C@H](CC(=O)NCc3cccc(F)c3)O[C@H]1CO2,-1,1,-2,0,.
CN(C)CCNC(=O)c1cc(-c2ccccc2)on1,.,.,.,.,-1%[38 µM]
Oc1cccc2c(-c3nn[nH]n3)ccnc12,13,68*,-2,1,10µM*
COc1cc(/C=N/N(CCO)C2=NS(=O)(=O)c3ccccc32)cc(OC)c1OC,-16,41*,-6,1,-40%
Oc1ccc(CN2CCN(Cc3ccccc3)CC2)c2cccnc12,4,65*,.,-7,6µM*
CCC1CCC2(CC1)NC(=O)N(CC(=O)NCc1ccc(Cl)cc1)C2=O (configuration not stated),-2,-3,2,2,.
CC(=O)Nc1cccc(C(=O)O)n1,.,59*,-1,.,-20%
COc1c2c(nc3occc13)C(CC=C(C)C)(OC)C(OC(C)=O)CC2 (configuration not stated),8,-6,.,-1,.
CCC(=O)N1[C@@H](CO)[C@@H](c2ccccc2)C12CN(Cc1nccs1)C2,.,.,-3,.,.
O=C(c1ccccn1)N1CC[C@@H]2[C@H]1c1cc(Br)ccc1N[C@@H]2CO,43,69*,1,-9,53µM*
CN(C)CCNc1ccc2nnn3c4ccc(O)cc4c(=O)c1c23,.,45,4,.,.
CCN(C(=S)NCc1ccccc1)c1cccc2ccccc12,3,-10,1,5,.
CCc1c(C)nc(Nc2nc(C)c3ccc(OC)cc3n2)[nH]c1=O,-19,51*,1,-2,-37%
COc1ccc2c3c(n(C)c2c1)[C@@H](CO)N(C(=O)Nc1ccc(F)cc1)CC31CCN(S(=O)(=O)c2cccc(C)c2)CC1,.,.,2,.,.
COc1cc(CNCc2ccccn2)ccc1OCc1ccc(Cl)cc1Cl,13,55*,.,.,-39%
COc1cc(/C=N/NC(=O)c2cncc(Br)c2)cc([N+](=O)[O-])c1O,53,58*,-1,-2,36µM*
C[C@@H]1CN([C@H](C)CO)S(=O)(=O)c2ccc(C#Cc3ccccn3)cc2O[C@@H]1CN(C)C(=O)C1CC1,15,51*,-4,6,-5%[42 µM]
